Screens (PubChem BioAssay)
Rows were chosen to be rich in hits. Some 2.6% of all compounds tested hit in one or more screens of this group.
Cruzain Triton: inhibitors of Trypanosoma cruzi cruzain with detergent. AID 1478. purified cruzain, Z-FR-AMC fluorescence, 0.01% Triton. 0.43% of 200,000 active. Potency, µM, most hits filed as inhibitors. P25779; note: nearly all actives have a fitted effect of over 40% in size
Target sequence (P25779 123-467 limits assumed): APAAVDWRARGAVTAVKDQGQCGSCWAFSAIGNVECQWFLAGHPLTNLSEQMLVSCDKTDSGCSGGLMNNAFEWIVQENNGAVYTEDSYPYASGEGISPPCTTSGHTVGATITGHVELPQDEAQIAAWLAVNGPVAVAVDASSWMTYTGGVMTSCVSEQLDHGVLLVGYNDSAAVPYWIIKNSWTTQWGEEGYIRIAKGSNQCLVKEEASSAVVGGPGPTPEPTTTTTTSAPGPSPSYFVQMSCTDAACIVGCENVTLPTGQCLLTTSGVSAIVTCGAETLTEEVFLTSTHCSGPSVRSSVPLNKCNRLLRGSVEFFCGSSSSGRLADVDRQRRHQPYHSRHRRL
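Cysteine protease activity tested under reducing, mildly acidic conditions (100 mM sodium acetate pH 5.5, 5 mM DTT) plus 0.01% Triton X-100. Cruzain 1.5 nM; substrate Z-FR-AMC 2 uM; 15 min compound preincubation at room temperature.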
Cruzain noTriton: inhibitors of Trypanosoma cruzi cruzain without detergent; purified cruzain, Z-FR-AMC fluorescence, no detergent; Potency, µM, most hits filed as inhibitors; 2.3% of 200,000 active; note: nearly all actives have a fitted effect of over 40% in size
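Purified cruzain at 1.5 nM, pre-incubated 15 min with compound at room temperature in 100 mM sodium acetate pH 5.5, 5 mM DTT, 0.00005% Triton X-100. Reaction started with 2 uM Z-FR-AMC; AMC fluorescence increase over 60 s gives rate.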
Papain inh: papain (Carica papaya) inhibition counter-screen; shares compounds with Cruzain Triton; purified papain, Z-FR-AMC fluorescence cleavage; Potency, µM, usual class: inhibitors; 41% of 410 active; note: nearly all actives have a fitted effect of over 35% in size
Numbers stand for hits; – = inactive; ? = inconclusive; · = not tested or not shown. Calls come from the whole dose curve; as a rule, active = well fitted curve in the direction sought with a large enough effect; inconclusive = small, poorly fitted or top-dose-only effect, or another doubt; inactive = no such curve, though single readings can be large; an effect the other way counts as inactive or inconclusive.

SMILES	Cruzain Triton	Cruzain noTriton	Papain inh
N#Cc1nc(NCC2CC2)nc(Nc2ccccc2)n1	·	·	1.3µM
Cc1ccc(NC(=O)c2ccc(OC(=O)c3ccco3)cc2)cc1	–	–	·
O=C(NCc1ccco1)c1ccc2c(c1)N(Cc1ccccc1)C(=O)c1ccccc1S2	–	?	·
N#Cc1nc(Nc2ccc(-c3ccccc3)cc2)nc(NC2CCCC2)n1	·	·	3.5µM
COc1cccc(Nc2nc(C#N)nc(NC3CCCC3)n2)c1	·	·	0.28µM
Cn1ncnc2c(=O)n(C)c(=O)nc1-2	1.3µM	1.3µM	–
C(=N\Nc1nc2ccccc2s1)/c1cccs1	–	–	·
Cc1ccccc1-c1nc2c(=O)n(C)c(=O)nc-2n(C)n1	·	·	–
CCn1ccc2c(OCC(=O)Nc3ccc(C(C)=O)cc3)cccc2c1=O	–	–	·
O=C(c1ccncc1)N1CCC[C@@]2(CCN(c3ccccn3)C2)C1	–	–	·
CCOC(=O)c1c(NC(=O)C2c3ccccc3Oc3ccccc32)sc(C(N)=O)c1C	–	–	·
Cc1ccc(-n2nc3c(c2NC(=O)c2ccc4c(c2)OCO4)CS(=O)C3)cc1 (stereo not drawn)	–	–	·
Cc1ccc2[nH]c(=O)c(CN(CCO)Cc3nnnn3Cc3ccccc3)cc2c1	·	·	–
CC(C)(C)c1ccc(S(=O)(=O)c2cnc(SCC(=O)Nc3ccc(F)c(Cl)c3)[nH]c2=O)cc1	20µM	–	2.8µM
Cc1ccc(S(=O)(=O)N(CC(=O)Nc2cccc([N+](=O)[O-])c2)C2CCCCC2)cc1	–	–	·
C[C@@]1(C(NC(=O)c2ccc(-c3ccccc3)cc2)c2ccc(Cl)cc2)C[C@H]1C1CCCCC1 (stereo partly drawn)	–	?	·
Cc1ccc(Cl)cc1NC(=O)C(NS(=O)(=O)c1cccc2nsnc12)c1ccccc1 (stereo not drawn)	–	?	·
O=C(NCCN1CCCCC1)c1ccc(Cn2c(SCc3ccc(F)cc3)nc3cccnc32)cc1	–	–	·
CCC1CCCCN1C(=O)CSc1nc(-c2ccc(OC)cc2)cc(C(F)(F)F)n1 (stereo not drawn)	–	–	·
N#Cc1nc(Nc2cccc3ccccc23)nc(NC2CCCC2)n1	·	·	4.5µM
O=C(NC(=S)Nc1cccc([N+](=O)[O-])c1)c1ccco1	–	–	·
CCNc1oc(-c2cccc3ccccc23)nc1C#N	–	–	·
O=C(N[C@H]1CCCc2ccccc21)O[C@@H]1C(=O)c2cc(Br)ccc2O[C@H]1c1ccc2c(c1)OCO2	–	–	·
COC(=O)c1cc2sccc2n1CC(=O)Nc1cc(Cl)ccc1OC	–	–	·
O=C(NC1CCCC1)c1ccc2nc(-c3ccco3)c(-c3ccco3)nc2c1	14µM	5µM	14µM
SMILES	Cruzain Triton	Cruzain noTriton	Papain inh
COc1ccccc1Cn1c(CNS(=O)(=O)c2c(C)cc(C)cc2C)nc2cccnc21	–	–	·
CCc1ccc(OCCSc2nc(-c3cccc(C)c3)nc3cc(=O)[nH]n23)cc1	–	–	·
O=C(CN1CCc2ccccc21)NCc1ccc2c(c1)OCO2	–	–	·
CCNc1ncc2nc(-c3ccccc3)c(=O)n(C[C@H]3CCCO3)c2n1	–	?	·
O=C(NCCO)c1ccc2nc(-c3ccco3)c(-c3ccco3)nc2c1	13µM	13µM	32µM
CC(C)(C)NC(=O)COC(=O)CNC(=O)C1CCCCC1	·	·	–
O=C(NCc1ccc(Cl)cc1)c1cnc(N2CCOCC2)c2ccccc12	–	–	·
CCc1ccc(-c2nc3c(=O)n(C)c(=O)nc-3n(CC)n2)cc1	·	·	–
CCN1CCN(c2cc(C)c3cc(NC(=O)/C=C/c4ccc(OCCC(C)C)cc4)ccc3n2)CC1	–	–	·
O=C(NCCO)c1ccc(Cl)c(Cl)c1	–	–	·
CCOC(=O)c1cnn(-c2ccc(C(=O)Nc3cc(OC)c(OC)c(OC)c3)cc2)c1N	–	–	·
N#Cc1nc(Nc2ccccc2)nc(NC2CCCC2)n1	·	·	0.45µM
CCCCSCCCNC(=O)c1c[nH]c2ccc(S(=O)(=O)Nc3cccc(OC)c3)cc2c1=O	–	?	·
CCN(CC)CCNC(=O)c1cc2c(=O)n(C)c3ccccc3c2n1C	–	–	·
Cc1ccc2[nH]c(=O)c(CN(CCCO)Cc3nnnn3Cc3ccccc3)cc2c1	·	·	–
Cc1ccc(-c2nc3c(=O)n(C)c(=O)nc-3n(C)n2)cc1	·	·	–
O=C(CCCCn1c(=O)c2ccccc2n(Cc2cccc(F)c2)c1=O)NCc1ccc2c(c1)OCO2	–	–	·
CCCOc1ccc(-c2nc(C#N)c(N3CCN(C)CC3)o2)cc1	–	–	·
Cc1cccc(NC(=O)CN2C(=O)COc3ccc(S(=O)(=O)Nc4ccccc4)cc32)c1C	–	?	·
Cc1ccc(CN(Cc2cc3cc(C)ccc3[nH]c2=O)Cc2nnnn2Cc2ccccc2)cc1	·	·	–
O=S(=O)(Nc1nc2ccccc2nc1N1CCc2ccccc2C1)c1ccc(Cl)cc1	–	–	·
N#Cc1nc(Nc2ccc(F)cc2)nc(NC2CCCC2)n1	·	·	0.45µM
CCOC(=O)c1cccc(NC(=O)CCC(=O)N2CC(C)Oc3ccc(C)cc32)c1 (stereo not drawn)	–	–	·
N#Cc1nc(Nc2cccc(Br)c2)nc(NC2CCCC2)n1	·	·	1.3µM
CC(=O)Nc1ccc(S(=O)(=O)NCC(=O)OCC(=O)c2cc(C)n(-c3ccc4c(c3)OCO4)c2C)cc1	–	?	·
